According to PubChem BioAssay AID1159580 (chemical genetic matrix, 2015):
The whole screen tested about 5,500 compounds, of which about 2,000 (36%) were called active. Roughly 18% stayed inconclusive and do not appear here. Rule as the data show it: active = normalized growth mostly below about 0.91 (no sharp cut-off); inconclusive = no clear call, values can overlap the other calls; inactive = mostly above about 0.92. This is one part of the list.

Test: chemical genetic growth profiling, strain panel (AID 1159580);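 also: tested at 20 µM; growth read once vehicle control cultures reached saturation at 30 °C; 1 = growth at the plate median or of vehicle wells; lower values mean less growth of the strain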
Details: S. cerevisiae deletion strains, growth OD
[1] = locus YAR019C, strain CDC15, stronger effect = lower value
[2] = locus YBL105C, strain PKC1, stronger effect = lower value
[3] = locus YBR135W, strain CKS1, stronger effect = lower value
[4] = locus YBR136W, strain MEC1, stronger effect = lower value
[5] = locus YBR160W, strain CDC28, stronger effect = lower value
[6] = locus YDL017W, strain CDC7, stronger effect = lower value
[7] = locus YDL028C, strain MPS1, stronger effect = lower value
[8] = locus YDL101C, strain DUN1, stronger effect = lower value
[9] = locus YDL108W, strain KIN28, stronger effect = lower value
[10] = locus YDL132W, strain cdc53, stronger effect = lower value
[11] = locus YDL214C, strain PRR2, stronger effect = lower value
[12] = locus YDR052C, strain DBF4, stronger effect = lower value
[13] = locus YDR054C, strain cdc34, stronger effect = lower value
[14] = locus YDR226W, strain ADK1, stronger effect = lower value
[15] = locus YDR477W, strain SNF1, stronger effect = lower value
[16] = locus YER123W, strain YCK3, stronger effect = lower value
[17] = locus YER133W, strain GLC7, stronger effect = lower value
[18] = locus YFL009W, strain cdc4, stronger effect = lower value
[19] = locus YFL029C, strain CAK1, stronger effect = lower value
[20] = locus YFR003C, strain YPI1, stronger effect = lower value
[21] = locus YFR019W, strain FAB1, stronger effect = lower value
[22] = locus YFR028C, strain CDC14, stronger effect = lower value
[23] = locus YGR040W, strain KSS1, stronger effect = lower value
[24] = locus YGR052W, strain FMP48, stronger effect = lower value
[25] = locus YGR092W, strain DBF2, stronger effect = lower value
[26] = locus YHR030C, strain SLT2, stronger effect = lower value
[27] = locus YHR079C, strain IRE1, stronger effect = lower value
[28] = locus YHR082C, strain KSP1, stronger effect = lower value
[29] = locus YHR205W, strain SCH9, stronger effect = lower value
[30] = locus YIL147C, strain SLN1, stronger effect = lower value
[31] = locus YJL095W, strain BCK1, stronger effect = lower value
[32] = locus YJL128C, strain PBS2, stronger effect = lower value
[33] = locus YJL157C, strain FAR1, stronger effect = lower value
[34] = locus YJR016C, strain ILV3, stronger effect = lower value
[35] = locus YJR066W, strain TOR1 (second series), stronger effect = lower value
[36] = locus YJR066W, strain TOR1, stronger effect = lower value
[37] = locus YKL048C, strain ELM1, stronger effect = lower value
[38] = locus YKL067W, strain YNK1, stronger effect = lower value
[39] = locus YKL101W, strain HSL1, stronger effect = lower value
[40] = locus YKL193C, strain SDS22, stronger effect = lower value
[41] = locus YKL203C, strain TOR2, stronger effect = lower value
[42] = locus YLR113W, strain HOG1, stronger effect = lower value
[43] = locus YLR133W, strain CKI1, stronger effect = lower value
[44] = locus YLR403W, strain SFP1, stronger effect = lower value
[45] = locus YML070W, strain DAK1, stronger effect = lower value
[46] = locus YMR001C, strain CDC5, stronger effect = lower value
[47] = locus YMR205C, strain PFK2 (second series), stronger effect = lower value
[48] = locus YMR277W, strain FCP1, stronger effect = lower value
[49] = locus YNL006W, strain LST8, stronger effect = lower value
[50] = locus YNL020C, strain ARK1, stronger effect = lower value
[51] = locus YNL161W, strain CBK1, stronger effect = lower value
[52] = locus YNL183C, strain NPR1, stronger effect = lower value
[53] = locus YNL207W, strain RIO2, stronger effect = lower value
[54] = locus YNL222W, strain SSU72, stronger effect = lower value
[55] = locus YNL307C, strain MCK1 (second series), stronger effect = lower value
[56] = locus YOL078W, strain AVO1, stronger effect = lower value
[57] = locus YOL136C, strain PFK27, stronger effect = lower value
[58] = locus YOR061W, strain CKA2, stronger effect = lower value
[59] = locus YOR119C, strain RIO1, stronger effect = lower value
[60] = locus YOR231W, strain MKK1, stronger effect = lower value
[61] = locus YOR329C, strain SCD5, stronger effect = lower value
[62] = locus YPL031C, strain PHO85, stronger effect = lower value
[63] = locus YPL153C, strain RAD53, stronger effect = lower value
[64] = locus YPL204W, strain HRR25, stronger effect = lower value
[65] = locus YPL209C, strain IPL1, stronger effect = lower value
[66] = locus YPL256C, strain CLN2, stronger effect = lower value
[67] = locus YPR025C, strain CCL1, stronger effect = lower value
[68] = locus YPR106W, strain ISR1, stronger effect = lower value
[69] = locus YPR111W, strain DBF20, stronger effect = lower value
[70] = strain NNK1, stronger effect = lower value
[71] = strain TSCII, stronger effect = lower value

Measured: normalized growth

O=[N+]([O-])c1ccc(Sc2ccccc2)c([N+](=O)[O-])c1
active: [1] 0.862 | [2] 0.894 | [3] 0.874 | [4] 0.884 | [5] 0.896 | [6] 0.89 | [7] 0.888 | [8] 0.876 | [9] 0.88 | [10] 0.867 | [11] 0.695 | [13] 0.83 | [14] 0.858 | [18] 0.847 | [19] 0.866 | [20] 0.886 | [25] 0.271 | [26] 0.492 | [29] 0.522 | [30] 0.885 | [32] 0.757 | [34] 0.877 | [37] 0.71 | [38] 0.691 | [39] 0.662 | [40] 0.876 | [42] 0.396 | [43] 0.717 | [46] 0.868 | [47] 0.678 | [48] 0.868 | [49] 0.87 | [51] 0.864 | [53] 0.859 | [54] 0.88 | [56] 0.867 | [57] 0.65 | [61] 0.884 | [65] 0.883 | [66] 0.428 | [67] 0.893 | [68] 0.849 | [69] 0.812 | [70] 0.796 | [71] 0.853
inactive: [12] 0.913 | [15] 0.75 | [16] 0.685 | [17] 0.803 | [21] 0.84 | [22] 0.899 | [23] 0.784 | [24] 0.706 | [27] 0.655 | [28] 0.719 | [31] 0.673 | [33] 0.748 | [35] 0.756 | [36] 0.748 | [41] 0.785 | [44] 0.758 | [45] 0.689 | [50] 0.733 | [52] 0.708 | [55] 0.704 | [58] 0.768 | [59] 0.806 | [60] 0.64 | [62] 0.73 | [63] 0.723 | [64] 0.727

O=[N+]([O-])c1ccc(Sc2ccccc2)cc1O
inactive: [1] 0.915 | [2] 0.925 | [3] 0.927 | [4] 0.924 | [5] 0.929 | [6] 0.929 | [7] 0.931 | [8] 0.914 | [9] 0.927 | [10] 0.909 | [11] 0.823 | [12] 0.943 | [13] 0.899 | [14] 0.958 | [15] 0.844 | [16] 0.78 | [17] 0.831 | [18] 0.91 | [19] 0.928 | [20] 0.928 | [21] 0.895 | [22] 0.959 | [23] 0.84 | [24] 0.817 | [25] 0.709 | [26] 0.904 | [27] 0.812 | [28] 0.838 | [29] 0.864 | [30] 0.923 | [31] 0.806 | [32] 0.843 | [33] 0.796 | [34] 0.913 | [35] 0.834 | [36] 0.827 | [37] 0.878 | [38] 0.821 | [39] 0.862 | [40] 0.921 | [41] 0.871 | [43] 0.85 | [44] 0.8 | [45] 0.824 | [46] 0.919 | [47] 0.824 | [48] 0.917 | [49] 0.925 | [50] 0.837 | [51] 0.922 | [52] 0.828 | [53] 0.912 | [54] 0.924 | [55] 0.836 | [56] 0.903 | [57] 0.816 | [58] 0.817 | [59] 0.892 | [60] 0.806 | [61] 0.92 | [62] 0.807 | [63] 0.828 | [64] 0.798 | [65] 0.923 | [66] 0.895 | [67] 0.924 | [69] 0.89 | [70] 0.892 | [71] 0.906
active: [42] 0.736 | [68] 0.875
